Experiments:
Experiment in all cases: PBM binding z-score (relative to random genomic background probes); higher = stronger binding; sequences stand for … in GC…GCGATTGACAGCGTAGAATGAAGG
[1] = tested on: FXR:RXRa (NR concentration 270 nM, RXRa partner concentration 90 nM)
Method in brief: (§1)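 Ligand-free nuclear receptor dimers were bound for 1 h to custom Agilent 4×180K protein-binding microarrays. Detection used antibodies against each partner (one per run). Binding z-scores rest on regression-normalized fluorescence, with random background probes as the reference.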

[2] = tested on: LXRa:RXRa (NR concentration 270 nM, RXRa partner concentration 90 nM)
Method in brief: as §1

[3] = tested on: LXRa homodimer (NR concentration 270 nM)
Method in brief: as §1

[4] = tested on: LXRb:RXRa (NR concentration 270 nM, RXRa partner concentration 90 nM)
Method in brief: as §1

[5] = tested on: LXRb homodimer (NR concentration 270 nM)
Method in brief: as §1

[6] = tested on: PPARa:RXRa (NR concentration 270 nM, RXRa partner concentration 90 nM)
Method in brief: as §1

[7] = tested on: PPARg:RXRa (NR concentration 180 nM, RXRa partner concentration 90 nM)
Method in brief: as §1

[8] = tested on: PPARg:RXRa 270nM:90nM, anti-RXR (NR concentration 270 nM, RXRa partner concentration 90 nM)
Method in brief: as §1

[9] = tested on: PPARg:RXRa 30nM:10nM, anti-RXR (NR concentration 30 nM, RXRa partner concentration 10 nM)
Method in brief: as §1

[10] = tested on: PPARg:RXRa 90nM:30nM, anti-RXR (NR concentration 90 nM, RXRa partner concentration 30 nM)
Method in brief: as §1

[11] = tested on: PPARg:RXRa DBDmut IVT, anti-RXR (DBD mutation: RXRa K156A/R161A, NR concentration 270 nM, RXRa partner concentration 90 nM)
Method in brief: as §1

[12] = tested on: PPARg:RXRa IVT, anti-PPARg (NR concentration 270 nM, RXRa partner concentration 90 nM)
Method in brief: as §1

[13] = tested on: PPARg DBDmut:RXRa IVT, anti-PPARg (DBD mutation: PPARg1 K132A/R137A, NR concentration 270 nM, RXRa partner concentration 90 nM)
Method in brief: as §1

[14] = tested on: PPARg DBDmut IVT, anti-PPARg (DBD mutation: PPARg1 K132A/R137A, NR concentration 270 nM)
Method in brief: as §1

[15] = tested on: PPARg homodimer (NR concentration 180 nM)
Method in brief: as §1

[16] = tested on: PXR:RXRa (NR concentration 270 nM, RXRa partner concentration 90 nM)
Method in brief: as §1

[17] = tested on: PXR homodimer (NR concentration 270 nM)
Method in brief: as §1

[18] = tested on: RARa:RXR (NR concentration 270 nM, RXRa partner concentration 90 nM)
Method in brief: as §1

[19] = tested on: RARa homodimer (NR concentration 270 nM)
Method in brief: as §1

[20] = tested on: RARb:RXRa (NR concentration 270 nM, RXRa partner concentration 90 nM)
Method in brief: as §1

Sequence	PBM binding z-score [1]	PBM binding z-score [2]	PBM binding z-score [3]	PBM binding z-score [4]	PBM binding z-score [5]	PBM binding z-score [6]	PBM binding z-score [7]	PBM binding z-score [8]	PBM binding z-score [9]	PBM binding z-score [10]	PBM binding z-score [11]	PBM binding z-score [12]	PBM binding z-score [13]	PBM binding z-score [14]	PBM binding z-score [15]	PBM binding z-score [16]	PBM binding z-score [17]	PBM binding z-score [18]	PBM binding z-score [19]	PBM binding z-score [20]
ATCTCTAGGTAAAGTTGAGTGAAAGATCGATAGA	0.674	0.644	-0.0419	0.163	0.646	0.992	1.37	2.56	1.23	2.07	2.32	2.1	0.815	1.27	0.789	-0.222	0.345	0.0645	0.741	0.652
CGTCCAAGGTAAAGGTCAGTGAAAGAGACTCGAA	3.41	3.38	0.618	3.01	-0.119	4.54	5.24	6.05	3.76	5.72	1.42	3.27	-0.427	-0.748	1.81	3.05	0.298	3.83	1.38	4.61
ACTATTAGTTCACTTAGGGCAACCGATACGACGC	1.66	0.968	0.685	0.657	0.81	0.893	1.04	0.566	0.591	0.169	0.466	0.672	1.13	1.63	0.741	1.86	5.76	0.774	0.399	2.35
TAGCCTAGGTCATTGGGACAGTATAGTACGCATC	4.69	3.35	0.922	2.45	0.648	3.84	3.81	3.69	1.27	2.57	3.11	3.8	1.3	0.736	2.9	1.78	-0.233	2.5	0.512	3.75
CGTCCAAGGTCAGCAGGTCGGTGAAAGCGACGTG	5.28	3.29	-0.232	2.07	-0.502	4.33	2.97	3.45	0.508	2.15	2.81	2.89	-0.853	-0.476	2.43	2.61	-0.066	3.58	0.0156	5.19
GCAGACAGGTGAAACGCAGGTAACTGAGGGTGGC	-0.0768	-0.241	-0.455	-0.345	-0.944	0.632	0.492	-0.236	-0.698	-0.467	0.757	0.578	0.338	-0.375	-0.52	-0.257	-0.434	0.257	-0.289	0.65

Reference: the supplement of paper PMC6555819
